The values below come from the supplement of paper PMC3545927.

The other results are listed elsewhere or left out. How many sequences the whole screen found active is unknown.

The experiment has as its target furin, P09958. The experiment is described as follows: furin cleavage Z-score vs untreated control; higher = more cleavage, active = 3.5 or more, inactive = 1 or less, 8 variable residues between constant flanks. On the procedure:
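Multiplexed peptide-cDNA fusion cleavage assay. 8-mer variable peptides flanked by constant Cys-Ala (N-term) and Ala-Gly-Asn-Ala-Ser-Ala-Ser-Ala (C-term) and conjugated to a cDNA oligonucleotide were bead-immobilised via the N-terminus. They were treated with purified furin at a 1:10 enzyme:substrate ratio in 50 mM HEPES pH 7.5, 1 mM CaCl2, 100 mM NaCl for 7.5, 15 or 30 min. Released cDNA was counted by next-generation sequencing, and log counts versus no-furin controls were lowess-adjusted and converted to robust Z-scores.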

Chain of furin, P09958 (P09958 whole entry, the tested form may be a part): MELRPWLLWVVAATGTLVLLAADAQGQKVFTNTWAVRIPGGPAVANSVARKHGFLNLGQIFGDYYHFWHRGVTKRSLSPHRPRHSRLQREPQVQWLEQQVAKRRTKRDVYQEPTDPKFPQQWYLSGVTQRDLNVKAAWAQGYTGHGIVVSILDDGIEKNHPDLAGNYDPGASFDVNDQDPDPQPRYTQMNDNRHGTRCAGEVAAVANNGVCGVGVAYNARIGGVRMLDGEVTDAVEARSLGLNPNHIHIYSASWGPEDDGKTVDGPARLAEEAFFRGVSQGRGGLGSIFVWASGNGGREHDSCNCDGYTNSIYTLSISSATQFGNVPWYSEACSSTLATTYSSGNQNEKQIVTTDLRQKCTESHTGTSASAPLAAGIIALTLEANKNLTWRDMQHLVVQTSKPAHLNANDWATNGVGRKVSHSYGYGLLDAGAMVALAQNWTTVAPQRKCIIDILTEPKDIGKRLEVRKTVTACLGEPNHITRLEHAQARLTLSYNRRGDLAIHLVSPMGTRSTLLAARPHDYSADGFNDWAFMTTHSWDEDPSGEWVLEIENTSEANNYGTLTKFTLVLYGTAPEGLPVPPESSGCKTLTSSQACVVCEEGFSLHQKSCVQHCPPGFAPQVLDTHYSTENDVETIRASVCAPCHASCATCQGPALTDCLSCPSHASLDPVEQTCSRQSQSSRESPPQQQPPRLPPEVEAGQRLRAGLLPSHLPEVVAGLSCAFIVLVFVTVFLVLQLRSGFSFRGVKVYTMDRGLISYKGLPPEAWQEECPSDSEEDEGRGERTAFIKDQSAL

B1: HC2289 (peptide)
chain: CADYEVVTSTAGNASASA
With B1, the “furin cleavage Z-score” value (7.5 min) was 0.403 (inactive), the “furin cleavage Z-score” value (15 min) was 0.654 (inactive) and the “furin cleavage Z-score” value (30 min) is 0.0996 (inactive).

B2: FS-1792 (peptide)
chain: CARSHRSCRTAGNASASA
With B2, the “furin cleavage Z-score” value runs as follows: (7.5 min) 0.788 (inactive); (15 min) 2.22; (30 min) 3.59 (active).

B3: FS-1688 (peptide)
chain: CARCYRSCETAGNASASA
B3: the “furin cleavage Z-score” value reads like this: (7.5 min) -1.32 (inactive); (15 min) 0.463 (inactive); (30 min) -0.398 (inactive).

B4: HC662 (peptide)
chain: CASARRGREIAGNASASA
With B4, the “furin cleavage Z-score” value is 7.44 (active) (7.5 min), 8.55 (active) (15 min) and 8.19 (active) (30 min).

B5: FS-1272 (peptide)
chain: CARSHRMRRHAGNASASA
With B5, the “furin cleavage Z-score” value reads like this: (7.5 min) 12.9 (active); (15 min) 13.7 (active); (30 min) 9.81 (active).

B6: FS-1418 (peptide)
chain: CASSKRNRRHAGNASASA
B6: the “furin cleavage Z-score” value (7.5 min) was 10.5 (active), the “furin cleavage Z-score” value (15 min) is 12 (active) and the “furin cleavage Z-score” value (30 min) is 10.1 (active).

B7: HC306 (peptide)
chain: CAFTFSPRRHAGNASASA
B7: the “furin cleavage Z-score” value runs as follows: (7.5 min) -1.3 (inactive); (15 min) -0.113 (inactive); (30 min) -0.24 (inactive).

B8: HC1653 (peptide)
chain: CASHARPRWIAGNASASA
On to B8, for which the “furin cleavage Z-score” value is, setting by setting: (7.5 min) 0.938 (inactive); (15 min) 1.44; (30 min) 0.423 (inactive).

B9: FS-2852 (peptide)
chain: CASSKRAEAPAGNASASA
Consider B9, for which the “furin cleavage Z-score” value is -1.06 (inactive) (7.5 min), -1.45 (inactive) (15 min) and 0.412 (inactive) (30 min).

B10: HC1291 (peptide)
chain: CAAEEDEREIAGNASASA
For B10, the “furin cleavage Z-score” value is -0.251 (inactive) (7.5 min), -1.7 (inactive) (15 min) and -0.863 (inactive) (30 min).

B11: FS-1791 (peptide)
chain: CARSHRDTATAGNASASA
For the sequence B11, the “furin cleavage Z-score” value runs as follows: (7.5 min) 0.447 (inactive); (15 min) 1.01; (30 min) -0.325 (inactive).

B12: HC1562 (peptide)
chain: CAYLTRDPTTAGNASASA
Take B12: the “furin cleavage Z-score” value was -1.51 (inactive) (7.5 min), -0.691 (inactive) (15 min) and -1.7 (inactive) (30 min).

B13: HC2288 (peptide)
chain: CADWEVVTSTAGNASASA
For the sequence B13, the “furin cleavage Z-score” value (7.5 min) is -1.03 (inactive), the “furin cleavage Z-score” value (15 min) was -0.418 (inactive) and the “furin cleavage Z-score” value (30 min) is -0.194 (inactive).

B14: HC1410 (peptide)
chain: CAKANLLSVEAGNASASA
Take B14: the “furin cleavage Z-score” value (7.5 min) is -0.514 (inactive), the “furin cleavage Z-score” value (15 min) was -0.264 (inactive) and the “furin cleavage Z-score” value (30 min) was -1.3 (inactive).

B15: HC2500 (peptide)
chain: CASCPCSAHLAGNASASA
As to B15, the “furin cleavage Z-score” value is, setting by setting: (7.5 min) 0.854 (inactive); (15 min) -0.381 (inactive); (30 min) 0.717 (inactive).

B16: HC2020 (peptide)
chain: CAVCCCSMSYAGNASASA
In the case of B16, the “furin cleavage Z-score” value (7.5 min) is 0.181 (inactive), the “furin cleavage Z-score” value (15 min) turned out to be 1.69 and the “furin cleavage Z-score” value (30 min) was 1.02.

B17: HC984 (peptide)
chain: CATCMSADLEAGNASASA
Take B17: the “furin cleavage Z-score” value is 0.644 (inactive) (7.5 min), 0.775 (inactive) (15 min) and 1.54 (30 min).

B18: HC225 (peptide)
chain: CAGFADLMGYAGNASASA
Regarding B18, the “furin cleavage Z-score” value is -1.18 (inactive) (7.5 min), -0.646 (inactive) (15 min) and -1.14 (inactive) (30 min).

B19: FS-945 (peptide)
chain: CAMSMRVRRHAGNASASA
Consider B19, for which the “furin cleavage Z-score” value (7.5 min) is 10 (active), the “furin cleavage Z-score” value (15 min) is 10.3 (active) and the “furin cleavage Z-score” value (30 min) was 7.98 (active).

B20: FS-300 (peptide)
chain: CASPNRSRRHAGNASASA
Consider B20, for which the “furin cleavage Z-score” value was 9.77 (active) (7.5 min), 10.7 (active) (15 min) and 7.23 (active) (30 min).

B21: HC210 (peptide)
chain: CASPRGSRPSAGNASASA
As for B21, the “furin cleavage Z-score” value by setting is: (7.5 min) 0.189 (inactive); (15 min) 0.149 (inactive); (30 min) -0.107 (inactive).

B22: HC837 (peptide)
chain: CAGSVTVPHPAGNASASA
Consider B22, for which the “furin cleavage Z-score” value is, setting by setting: (7.5 min) 0.881 (inactive); (15 min) 0.63 (inactive); (30 min) 0.486 (inactive).

B23: HC520 (peptide)
chain: CAVVLLFLLLAGNASASA
For B23, the “furin cleavage Z-score” value (7.5 min) is -0.794 (inactive), the “furin cleavage Z-score” value (15 min) was -0.656 (inactive) and the “furin cleavage Z-score” value (30 min) is -1.88 (inactive).

B24: HC871 (peptide)
chain: CALDVSVIPTAGNASASA
For B24, the “furin cleavage Z-score” value was -2.6 (inactive) (7.5 min), -1.18 (inactive) (15 min) and -0.758 (inactive) (30 min).

B25: HC894 (peptide)
chain: CADPTFTIETAGNASASA
For B25, the “furin cleavage Z-score” value reads like this: (7.5 min) -0.863 (inactive); (15 min) -0.464 (inactive); (30 min) -0.935 (inactive).

B26: HC1904 (peptide)
chain: CATTPCSGIWAGNASASA
Turning to B26, the “furin cleavage Z-score” value was -0.536 (inactive) (7.5 min), 0.611 (inactive) (15 min) and -1.36 (inactive) (30 min).

B27: FS-1054 (peptide)
chain: CAPSCRYRRLAGNASASA
Take B27: the “furin cleavage Z-score” value (7.5 min) is 4.67 (active), the “furin cleavage Z-score” value (15 min) was 7.06 (active) and the “furin cleavage Z-score” value (30 min) was 7.38 (active).

B28: FS-1555 (peptide)
chain: CAPSRRTRRLAGNASASA
For B28, the “furin cleavage Z-score” value runs as follows: (7.5 min) 7.98 (active); (15 min) 11.7 (active); (30 min) 8.56 (active).

B29: FS-60 (peptide)
chain: CALWGRTRRLAGNASASA
On to B29, for which the “furin cleavage Z-score” value was 1.66 (7.5 min), 4.15 (active) (15 min) and 3.16 (30 min).

B30: FS-1554 (peptide)
chain: CAPSRRQQRAAGNASASA
With B30, the “furin cleavage Z-score” value by setting is: (7.5 min) 9.53 (active); (15 min) 8.72 (active); (30 min) 7.58 (active).

B31: HC971 (peptide)
chain: CAPTPLLYRLAGNASASA
Consider B31, for which the “furin cleavage Z-score” value was -0.296 (inactive) (7.5 min), 0.704 (inactive) (15 min) and 0.366 (inactive) (30 min).

B32: HC1137 (peptide)
chain: CAVTQLLRRLAGNASASA
B32: the “furin cleavage Z-score” value reads like this: (7.5 min) 0.0354 (inactive); (15 min) -1.42 (inactive); (30 min) -1.96 (inactive).
